Cy5 interf NS3h: Cy5 fluorescence interference, HCV helicase counter-screen; Cy5-dT15 DNA with NS3h; actives lie on both sides; signal over control mean, under 1 quenches; fluorescence interference ratio at 100 µM; 6% of 16,000 active;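 active means compound fluorescence over control fluorescence at most 0.8, a quencher, or at least a set upper limit, an enhancer; inactive means ratio between 0.8 and the set upper limit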
HCV NS3h FP: hepatitis C NS3 helicase inhibition, primary screen; NS3h Cy5-dT15 DNA binding, fluorescence polarization; inhibition, % at 100 µM; 1.6% of 16,000 active;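 active means inhibition above the average over every tested compound plus 3 SD, cut at about 40% in these data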
* = called active by the depositor. In the library only some 6.9% were active in any assay of this set; here they are far more common.

SMILES	Cy5 interf NS3h	HCV NS3h FP
O=C1C=CC(=O)N1c1ccc(SC(F)F)cc1	0.99	20
Clc1ccc(COCc2nc3ccccc3n2Cc2ccc(Cl)cc2)cc1	1	0
COc1ccc(NC(=O)c2ccc(C)c([N+](=O)[O-])c2)cc1	0.74*	13
COCCCn1c(O)c(C2=c3ccccc3=NC2=O)sc1=S	1	20
CC(=O)Nc1ccc(S(=O)(=O)NNC(=O)c2ccccc2Cl)cc1	0.75*	15
COc1ccccc1NC(=O)c1c(O)c2ccccc2[nH]c1=O	1.1	9
CC1(C)CC(=O)C2=C(C1)c1c(ccc3ccccc13)NC2c1ccccc1F (stereo not given)	0.75*	21
CCSC(C)CC1CC(=O)CC(=O)C1C(=O)OC (stereo not given)	1	0
CCN(CC)c1ccc(NC(=O)/C=C/c2cc(OC)ccc2OC)cc1	1	20
Cc1ccc(S(=O)(=O)NC(C)C2C3CC4CC(C3)CC2C4)cc1 (stereo not given)	0.98	10
CC1(C)CC(=O)C=C(Nc2ccccc2C#N)C1	0.97	-5
Cc1ccc(C(=O)N/C(=C\c2cccc(Oc3ccccc3)c2)C(=O)NCCCn2ccnc2)cc1	0.89	10
Cc1c(NC(=O)c2nn3c(c2Cl)NC(c2cccs2)CC3C(F)(F)F)c(=O)n(-c2ccccc2)n1C (stereo not given)	1	6
CCOc1ccccc1/C=C1/C(=O)NN(c2ccc(C)c(C)c2)C1=O	0.91	16
O=C1CSC2(N1)C1CC3CC(C1)CC2C3 (stereo not given)	1.2*	-1
COc1ccc(-n2cnc3cc(Nc4nnc(C)c5ccccc45)ccc32)cc1	0.74*	5
Cc1c(Cl)cccc1NC1CS(=O)(=O)CC1O (stereo not given)	1.1	3
CC1CC(Nc2ccccc2)c2ccccc2N1C(=O)c1ccc(Cl)cc1Cl (stereo not given)	0.62*	12
CCCN(CCC)C(=O)c1c(NC(=O)c2cccs2)sc2c1CCCCC2	0.67*	1
O=C(/C=C/c1ccccc1)Nc1nnc(-c2cccs2)s1	1.1	18
CC(=O)c1cccc(NC2C=CS(=O)(=O)C2)c1 (stereo not given)	1	0
CC(=O)N1C(=O)/C(=C/C(=O)c2ccccc2)c2ccccc21	0.79*	9
COc1ccc(NC(=O)CSc2nc3ccc(N4C(=O)c5ccccc5C4=O)cc3s2)c([N+](=O)[O-])c1	0.73*	14
COC(=O)C1=C(C(=O)OC)SC(=C2C(=S)C(C)(C)N(C(=O)c3cccc(F)c3)c3c(OC)cccc32)S1	1.1	6
O=[N+]([O-])c1cccc2c1=C1C(Cl)=CC=C1C=2	0.54*	1
SMILES	Cy5 interf NS3h	HCV NS3h FP
CN(C)/C=C\C=C\C(=O)C1C2CC3CC(C2)CC1C3 (stereo not given)	0.94	9
Cc1ccc(C(=O)/C=C2\C(=O)Nc3ccccc32)cc1	0.95	15
CCC(C)c1ccc(OCCOc2ccc(C=C3C(=O)NC(=S)NC3=O)cc2OC)cc1 (stereo not given)	0.85	5
O=C1c2cc(S(=O)(=O)NCCCO)ccc2-c2ccc(S(=O)(=O)NCCCO)cc21	0.63*	-5
O=C1NN(c2ccc(Cl)cc2)C(=O)/C1=C\c1ccc(O)c(O)c1	0.85	5
Cc1ccc(C2=C/C(=C\c3ccc(-c4ccccc4C(=O)O)o3)C(=O)O2)cc1	0.79*	24
O=C1N/C(=N/N=C\c2ccccc2)S/C1=C\c1ccccc1	1.1	-14
CCOc1ccc(N/C=C\C(=O)c2ccc3c(c2)OCO3)c([N+](=O)[O-])c1	1	29
O=C(Cc1ccccc1)Nc1ccc(C(=O)Nc2nccs2)cc1	0.68*	21
COc1ccc(-n2c(Cc3ccccc3)n[nH]c2=S)c(OC)c1	0.93	0
CCCC1C(c2ccccc2)NC(c2ccccc2)C(C)C1(O)CCC (stereo not given)	1	16
Cc1cc(Nc2cccc(O)c2)n2ncnc2n1	0.69*	9
O=C(Nc1cc(NC(=O)c2ccccc2)cc(C(=O)Nc2nccs2)c1)c1ccccc1	1	-1
Nc1nonc1-n1nnc(CN2CCCCCC2)c1CN1CCCCCC1	1.2*	3
C/C(=N/N=C\c1ccccc1)C1C(=O)c2ccccc2C1=O	0.68*	0
COC1C(C)=CC(=O)N1Cc1ccccc1 (stereo not given)	1	2
O=[N+]([O-])c1ccc(N2CCN(S(=O)(=O)c3ccc4ccccc4c3)CC2)cc1	1	8
N/C(=N/OC(=O)c1ccc(I)cc1)c1ccc([N+](=O)[O-])cc1	0.95	3
O=C(Nc1ccc(OCc2ccccc2)cc1)c1ccccc1Br	1.1	20
O=C(Nc1ccc(F)c([N+](=O)[O-])c1)C(c1ccccc1)c1ccccc1	1	8
COc1cccc(/C=C/c2nc3ccccc3c(=O)n2-c2cccc([N+](=O)[O-])c2)c1O	0.95	15
CCOC(=O)Cc1csc(NC(=O)COc2ccc(-c3ccccc3)cc2)n1	0.78*	13
COC(=O)C1=C(N)Oc2n[nH]c(C)c2C1c1ccc(Br)cc1 (stereo not given)	0.99	9
[O-][n+]1cc(O)c(Br)c2ccccc21	0.7*	11
CCOC(=O)c1ccccc1NC(=O)c1ccc(CN2CCc3ccccc3C2)cc1	0.94	15
SMILES	Cy5 interf NS3h	HCV NS3h FP
CC(=O)CC(=O)NC(C)c1ccccc1 (stereo not given)	0.97	3
O=C1S/C(=C/c2ccc3c(c2)OCO3)C(=O)N1CN1CCCC1	0.57*	-8
O=C(CSCc1cccc(Br)c1)N1CCCCCC1	0.86	8
O=C1CC(c2ccccc2)CC2=C1C(c1ccc([N+](=O)[O-])cc1)Nc1ccc(C(=O)c3ccccc3)cc1N2 (stereo not given)	1.1	10
O=C(O/N=C(\c1ccncc1)c1ccc([N+](=O)[O-])cc1)c1ccccc1F	0.99	12
O=C(Nc1ccc2nsnc2c1Br)c1sc2ccccc2c1Cl	0.94	2
Cc1cc(Cl)c2cc(C(=O)O)ccc2n1	0.99	2
O=C(NC1CCCCC1)C12CC3CCC(CC(C3)C1)C2	1.2*	7
CC(C)CNC(=O)C1CC(=O)N(c2ccc(Cl)cc2)C1 (stereo not given)	1.1	2
Cc1cc2nc(-c3cc(NC(=O)COc4ccc(Cl)cc4Cl)ccc3O)oc2cc1C	1.1	0
Clc1cccc(Nc2nc3c(s2)CCCC3)c1	0.76*	16
Cc1cccc(N2C(=O)/C(=C/c3ccc4c(c3)OCO4)SC2=S)c1C	0.77*	14
COc1cc(C=O)c(Br)cc1OCc1ccc(Cl)cc1Cl	1.1	2
CSc1nnc(-c2ccc(C)cc2)o1	0.69*	12
COc1cc(C(=O)Nc2ccc(NC(C)=O)cc2)c([N+](=O)[O-])cc1OC	1	10
O=C1/C(=C/c2ccc(I)o2)SC(=S)N1Cc1ccccc1	0.66*	7
O=C(NC(=C(Cl)Cl)S(=O)(=O)c1ccc(Cl)cc1)c1ccccc1	0.79*	2
CC(C)OCCCNC(=O)C(=O)Nc1cccc(Cl)c1Cl	0.99	3
O=C(OCc1ccccc1)Sc1nnc(-c2ccc(Br)cc2)o1	0.78*	14
C=CCN1C(=O)/C(=C2\SC(=S)N(Cc3ccco3)C2=O)c2ccccc21	0.98	17

Screening data (PubChem)
